Reference: article PMC12820563, “FoxP3 forms a head-to-head dimer in vivo and stabilizes its multimerization on adjacent microsatellites”
The full ranking holds about 16,000 sequences; the median of “rpm ratio (pull-down/input)” is about 0.94, and the highest 2% start at about 1.7. The sample holds the highest values, similar sequences and a random draw of the others, so the mix is not that of the screen.

Target: T1, MBP-FoxP1dN (Mus musculus, UniProt P58462 326-579)
T1 sequence: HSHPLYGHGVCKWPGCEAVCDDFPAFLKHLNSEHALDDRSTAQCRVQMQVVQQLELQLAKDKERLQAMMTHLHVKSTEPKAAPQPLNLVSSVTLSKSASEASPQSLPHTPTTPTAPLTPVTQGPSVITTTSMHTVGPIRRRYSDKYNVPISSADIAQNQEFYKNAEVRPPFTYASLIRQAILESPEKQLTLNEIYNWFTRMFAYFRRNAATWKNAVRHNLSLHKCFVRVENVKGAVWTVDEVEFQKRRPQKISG
Assay: PD-seq (MBP pull-down with sequencing); 20 mM Tris-HCl pH 7.5, 100 mM NaCl, 1.5 mM MgCl2, 0.4 uM protein, 0.1 uM dsDNA library, 30 min, room temperature, amylose pull-down; high values mean tight binding
Settings: protein: recombinant; tags: His6-MBP; chain copies: 2; dsDNA, one strand shown
In short: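 Amylose resin was used to capture complexes formed during 30 min at room temperature in Tris pH 7.5 buffer with NaCl and MgCl2 between 0.4 µM His6-MBP-tagged mouse FoxP3 or FoxP1 fragment lacking the N-terminus, expressed in E. coli, and 0.1 µM Klenow-filled double-stranded degenerate DNA library. After three washes, the DNA was released with proteinase K, barcoded by PCR and sequenced on Illumina. Binding is pooled-replicate reads-per-million enrichment, pull-down over input.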

Sequence | binding signal
GATGATTGTTCTCCCAGCTGATGAATTGTTTCCCTCGAGTAAACAAATTTTCCTAATCTTTCTGTTCAAGCGCCATCTAC | 1.41 RPM ratio (pull-down/input)
GATGATTGTTCTCCCAGCTGATGAATTGGGGCGGTCGAGTAAACAAATTTTCCTAATCTTTCTGTTCAAGCGCCATCTAC | 0.782 RPM ratio (pull-down/input)
GATGATTGTTCTCCCAGCTGATGAATTCTGCGCGTCGAGTAAACAAATTTTCCTAATCTTTCTGTTCAAGCGCCATCTAC | 0.978 RPM ratio (pull-down/input)
GATGATTGTTCTCCCAGCTGATGAATTCTCAACCTCGAGTAAACAAATTTTCCTAATCTTTCTGTTCAAGCGCCATCTAC | 0.795 RPM ratio (pull-down/input)
GATGATTGTTCTCCCAGCTGATGAATTGTTGTCGTCGAGTAAACAAATTTTCCTAATCTTTCTGTTCAAGCGCCATCTAC | 2.33 RPM ratio (pull-down/input)
GATGATTGTTCTCCCAGCTGATGAATTATTCTGGTCGAGTAAACAAATTTTCCTAATCTTTCTGTTCAAGCGCCATCTAC | 1.04 RPM ratio (pull-down/input)
GATGATTGTTCTCCCAGCTGATGAATTGTCACATTCGAGTAAACAAATTTTCCTAATCTTTCTGTTCAAGCGCCATCTAC | 1.2 RPM ratio (pull-down/input)
GATGATTGTTCTCCCAGCTGATGAATTGATTGTGTCGAGTAAACAAATTTTCCTAATCTTTCTGTTCAAGCGCCATCTAC | 1.35 RPM ratio (pull-down/input)
GATGATTGTTCTCCCAGCTGATGAATTATGGCAATCGAGTAAACAAATTTTCCTAATCTTTCTGTTCAAGCGCCATCTAC | 1.23 RPM ratio (pull-down/input)
GATGATTGTTCTCCCAGCTGATGAATTTGCGTGCTCGAGTAAACAAATTTTCCTAATCTTTCTGTTCAAGCGCCATCTAC | 1.05 RPM ratio (pull-down/input)
GATGATTGTTCTCCCAGCTGATGAATTCCTCAGATCGAGTAAACAAATTTTCCTAATCTTTCTGTTCAAGCGCCATCTAC | 0.761 RPM ratio (pull-down/input)
GATGATTGTTCTCCCAGCTGATGAATTGTAATTGTCGAGTAAACAAATTTTCCTAATCTTTCTGTTCAAGCGCCATCTAC | 1.39 RPM ratio (pull-down/input)
GATGATTGTTCTCCCAGCTGATGAATTGGGGACCTCGAGTAAACAAATTTTCCTAATCTTTCTGTTCAAGCGCCATCTAC | 0.742 RPM ratio (pull-down/input)
GATGATTGTTCTCCCAGCTGATGAATTCCTGTTGTCGAGTAAACAAATTTTCCTAATCTTTCTGTTCAAGCGCCATCTAC | 2.34 RPM ratio (pull-down/input)
GATGATTGTTCTCCCAGCTGATGAATTTCGCATCTCGAGTAAACAAATTTTCCTAATCTTTCTGTTCAAGCGCCATCTAC | 1.21 RPM ratio (pull-down/input)
GATGATTGTTCTCCCAGCTGATGAATTGATGATGTCGAGTAAACAAATTTTCCTAATCTTTCTGTTCAAGCGCCATCTAC | 1.39 RPM ratio (pull-down/input)

Sequence | binding signal
GATGATTGTTCTCCCAGCTGATGAATTATTATTATCGAGTAAACAAATTTTCCTAATCTTTCTGTTCAAGCGCCATCTAC | 2.52 RPM ratio (pull-down/input)
GATGATTGTTCTCCCAGCTGATGAATTTCTTTTATCGAGTAAACAAATTTTCCTAATCTTTCTGTTCAAGCGCCATCTAC | 1.03 RPM ratio (pull-down/input)
GATGATTGTTCTCCCAGCTGATGAATTCAAACAATCGAGTAAACAAATTTTCCTAATCTTTCTGTTCAAGCGCCATCTAC | 1.81 RPM ratio (pull-down/input)
GATGATTGTTCTCCCAGCTGATGAATTCTAATTGTCGAGTAAACAAATTTTCCTAATCTTTCTGTTCAAGCGCCATCTAC | 1.29 RPM ratio (pull-down/input)
GATGATTGTTCTCCCAGCTGATGAATTATGTTGGTCGAGTAAACAAATTTTCCTAATCTTTCTGTTCAAGCGCCATCTAC | 1.87 RPM ratio (pull-down/input)
GATGATTGTTCTCCCAGCTGATGAATTATGTAAATCGAGTAAACAAATTTTCCTAATCTTTCTGTTCAAGCGCCATCTAC | 1.47 RPM ratio (pull-down/input)
GATGATTGTTCTCCCAGCTGATGAATTCTGCCCGTCGAGTAAACAAATTTTCCTAATCTTTCTGTTCAAGCGCCATCTAC | 0.815 RPM ratio (pull-down/input)
GATGATTGTTCTCCCAGCTGATGAATTACTCCAATCGAGTAAACAAATTTTCCTAATCTTTCTGTTCAAGCGCCATCTAC | 1.1 RPM ratio (pull-down/input)
GATGATTGTTCTCCCAGCTGATGAATTTCTATACTCGAGTAAACAAATTTTCCTAATCTTTCTGTTCAAGCGCCATCTAC | 0.903 RPM ratio (pull-down/input)
GATGATTGTTCTCCCAGCTGATGAATTGTATCAATCGAGTAAACAAATTTTCCTAATCTTTCTGTTCAAGCGCCATCTAC | 1.25 RPM ratio (pull-down/input)
GATGATTGTTCTCCCAGCTGATGAATTTTTGGTATCGAGTAAACAAATTTTCCTAATCTTTCTGTTCAAGCGCCATCTAC | 1.09 RPM ratio (pull-down/input)
GATGATTGTTCTCCCAGCTGATGAATTTCTGATGTCGAGTAAACAAATTTTCCTAATCTTTCTGTTCAAGCGCCATCTAC | 1.23 RPM ratio (pull-down/input)
GATGATTGTTCTCCCAGCTGATGAATTCTGTTGTTCGAGTAAACAAATTTTCCTAATCTTTCTGTTCAAGCGCCATCTAC | 2.6 RPM ratio (pull-down/input)
GATGATTGTTCTCCCAGCTGATGAATTTCTTATTTCGAGTAAACAAATTTTCCTAATCTTTCTGTTCAAGCGCCATCTAC | 1.07 RPM ratio (pull-down/input)
GATGATTGTTCTCCCAGCTGATGAATTTTTGTTCTCGAGTAAACAAATTTTCCTAATCTTTCTGTTCAAGCGCCATCTAC | 0.963 RPM ratio (pull-down/input)
GATGATTGTTCTCCCAGCTGATGAATTTTTGAGATCGAGTAAACAAATTTTCCTAATCTTTCTGTTCAAGCGCCATCTAC | 0.928 RPM ratio (pull-down/input)
